# Measured values reported in PubChem BioAssay (NCATS).
# Several values for one entry are separate records, joined by “and”; a condition that tells them apart may be missing. Equal entries are not always repeated. Inconclusive results are not listed. Where a call stands in place of a potency, no number is given. More than one record can exist for a structure, and the calls need not agree. Activity calls are given as the source filed them. Unless noted, calls come from the whole dose curve; as a rule, active = well fitted curve in the direction sought with a large enough effect; inconclusive = small, poorly fitted or top-dose-only effect, or another doubt; inactive = no such curve, though single readings can be large; an effect the other way counts as inactive or inconclusive.
# Legend:
# [1] = molecular target: Papain (Carica papaya) (UniProt P00784); experiment: Primary qHTS assay for inhibitors of the protease papain (AID 1645873); conditions: papain Z-FR-AMC cleavage, AMC fluorescence; series mostly up to 49.8 µM;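 note: papain turnover of Z-FR-AMC read as the AMC fluorescence gain over 10 min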
# [2] = molecular target: N-terminal Xaa-Pro-Lys N-methyltransferase 1 (Homo sapiens) (UniProt Q9BV86); experiment: Confirmatory qHTS for Inhibitors of N-terminal methyltransferase 1 (NTMT1): MTaseGlo Assay (AID 1645874); conditions: NTMT1 enzyme, MTase-Glo SAH luminescence; series mostly up to 51.5 µM; note: nearly all actives have a fitted effect of over 65% in size; note: potency is the fitted concentration of half-maximal effect;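 for activity change, negative = inhibition: luminescence from SAH made as NTMT1 methylates SPKRIA peptide using SAM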
# Procedure, shortened: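 Luminescent MTase-Glo read-out of SAH. 125 nM NTMT1, 100 uM SAM, 1 uM SPKRIA substrate, 30 min RT reaction after 15 min compound preincubation. Normalized to no-enzyme and DMSO controls; Hill fit.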
# [3] = Primary qHTS for inhibitors of nuclear receptor binding SET domain protein 2 (NSD2) in an isogenic RCH-ACV NSD2 p.E1099K mutant (9B) (AID 1645876); conditions: RCH-ACV NSD2 E1099K (9B) viability, CellTiter-Glo, 72 h; series mostly up to 44.9 µM; note: nearly all actives have a fitted effect of over 70% in size; note: potency is the fitted concentration of half-maximal effect
# [4] = Primary qHTS for inhibitors of nuclear receptor binding SET domain protein 2 (NSD2) in an RCH-ACV wild type WT cells (2C) (AID 1645877); conditions: RCH-ACV (leukaemia line) NSD2 WT (2C) viability, CellTiter-Glo, 72 h; series mostly up to 44.9 µM; note: nearly all actives have a fitted effect of over 70% in size; note: potency is the fitted concentration of half-maximal effect
# [5] = Viability counterscreen for antagonist of constitutive androstane receptor (CAR) against the NCATS DSHEA and TCM libraries (AID 1794837); conditions: CAR reporter cell line viability counterscreen, qHTS; series mostly up to 40 µM;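 note: compound exposure lasted 24 h before viability reading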
# Procedure, shortened: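 Counterscreen performed in a 1536-well qHTS format using HepG2-CYP2B6-hCAR cells; samples titrated in the presence of 48 uM CITCO, with viability measured fluorometrically (405/540 nm) after 24 h.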
# [6] = Viability counterscreen for agonist of constitutive androstane receptor (CAR) against the NCATS DSHEA and TCM libraries (AID 1794838); conditions: HepG2 cell viability counterscreen, CAR agonist assay, co-treated with 0.75 µM CAR antagonist; series mostly up to 40 µM;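 note: cells exposed to compound for 24 h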
# Procedure, shortened: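 Multiplexed counterscreen: after 24 h compound exposure with 0.75 uM PK11195, HepG2-CYP2B6-hCAR viability was quantified fluorimetrically (CellTiter-Fluor, 405/540 nm) prior to the ONE-Glo luciferase read.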
# [7] = molecular target: Nuclear receptor subfamily 1 group I member 3 (Homo sapiens) (UniProt Q14994); experiment: Primary qHTS for agonist of constitutive androstane receptor (CAR) against the NCATS DSHEA and TCM libraries (AID 1794839); conditions: CAR agonist reporter cells, qHTS luminescence, CAR antagonist co-added at 0.75 µM; series mostly up to 40 µM;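 note: HepG2 cells expressing human CAR with a CYP2B6 reporter plus PK11195 antagonist; luciferase reporter luminescence read with ONE-Glo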
# Procedure, shortened: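 Concentration–response screen in HepG2-CYP2B6-hCAR cells under 0.75 µM PK11195; 24 h exposure; luminescent reporter signal with multiplexed fluorescent viability.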
# [8] = HepG2 viability counterscreen (readout 2: ATP content) against the NCATS DSHEA and TCM libraries (AID 1794840); conditions: ATP content luminescence; series mostly up to 27.3 µM;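 note: HepG2 cells exposed to substances for about 24 h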
# Procedure, shortened: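 After HepG2 cells attach for ~4 h, substances are added and incubated ~24 h at 37C, 5% CO2. GF-AFC fluorescence then CellTiter-Glo luminescence give protease and ATP readouts.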
# [9] = molecular target: Catechol O-methyltransferase (Homo sapiens) (UniProt P21964); experiment: Confirmatory Screen for Target Class Profiling of Small Molecule Inhibitors of Methyltransferases (AID 1745852; calls by dose curve; note: potency is the fitted concentration of half-maximal effect); conditions: MTase-Glo luminescence, SAH detection, recombinant enzyme, stronger effect = lower value; measured here: COMT max response unless noted
# [10] = molecular target: Guanidinoacetate N-methyltransferase (Homo sapiens) (UniProt Q14353); experiment: as above; conditions: MTase-Glo luminescence, SAH detection, recombinant enzyme; activity change, negative = inhibition: at 57.3 µM (top of the series)
# [11] = molecular target: Nicotinamide N-methyltransferase (Homo sapiens) (UniProt P40261); experiment: as above; conditions: MTase-Glo luminescence, SAH detection, recombinant enzyme, stronger effect = lower value; measured here: NNMT max response unless noted
# [12] = molecular target: Phenylethanolamine N-methyltransferase (Homo sapiens) (UniProt P11086); experiment: as above; conditions: MTase-Glo luminescence, SAH detection, recombinant enzyme, stronger effect = lower value; measured here: PNMT max response unless noted
# [13] = NCATS anti-infectives library activity on the primary C. elegans qHTS viability assay (AID 1745855; calls by dose curve); conditions: C. elegans worm area imaging, day 7; series mostly up to 41.8 µM
# Procedure, shortened: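 Viability read-out is GFP fluorescence of PE254-GFP-FLuc C. elegans, measured by laser cytometry (488 nm) at day 0, 3 and 7. Ten L1 worms per well were incubated 7 days at 21 °C with compounds and bacterial capsules in S medium.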
# Sequence of Papain (Carica papaya) (P00784 whole entry, looked up): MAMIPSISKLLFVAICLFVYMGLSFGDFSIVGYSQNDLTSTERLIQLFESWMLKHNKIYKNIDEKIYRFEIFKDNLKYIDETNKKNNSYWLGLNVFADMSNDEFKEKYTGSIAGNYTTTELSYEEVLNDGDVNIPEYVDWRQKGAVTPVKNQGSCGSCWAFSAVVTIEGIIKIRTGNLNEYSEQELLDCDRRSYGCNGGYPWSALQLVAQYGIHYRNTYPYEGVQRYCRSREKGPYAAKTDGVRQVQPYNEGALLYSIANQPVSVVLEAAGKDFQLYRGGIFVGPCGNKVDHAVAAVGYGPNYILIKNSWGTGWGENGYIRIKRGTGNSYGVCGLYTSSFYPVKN
# Sequence of N-terminal Xaa-Pro-Lys N-methyltransferase 1 (Homo sapiens) (Q9BV86 whole entry, looked up): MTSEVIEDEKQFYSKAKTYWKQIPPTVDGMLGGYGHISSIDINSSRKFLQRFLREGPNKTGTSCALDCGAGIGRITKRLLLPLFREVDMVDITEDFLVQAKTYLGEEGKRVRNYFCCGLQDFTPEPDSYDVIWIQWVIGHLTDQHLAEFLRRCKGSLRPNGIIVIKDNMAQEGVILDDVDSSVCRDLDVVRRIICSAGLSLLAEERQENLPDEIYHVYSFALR
# Sequence of Catechol O-methyltransferase (Homo sapiens) (P21964 whole entry, looked up): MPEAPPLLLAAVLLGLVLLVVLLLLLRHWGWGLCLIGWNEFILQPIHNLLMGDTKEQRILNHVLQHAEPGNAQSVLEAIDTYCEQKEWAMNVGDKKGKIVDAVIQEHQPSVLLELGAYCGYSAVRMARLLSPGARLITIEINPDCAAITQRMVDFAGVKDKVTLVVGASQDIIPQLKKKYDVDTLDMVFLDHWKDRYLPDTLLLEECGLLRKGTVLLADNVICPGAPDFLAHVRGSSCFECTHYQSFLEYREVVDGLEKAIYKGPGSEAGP
# Sequence of Phenylethanolamine N-methyltransferase (Homo sapiens) (P11086 whole entry, looked up): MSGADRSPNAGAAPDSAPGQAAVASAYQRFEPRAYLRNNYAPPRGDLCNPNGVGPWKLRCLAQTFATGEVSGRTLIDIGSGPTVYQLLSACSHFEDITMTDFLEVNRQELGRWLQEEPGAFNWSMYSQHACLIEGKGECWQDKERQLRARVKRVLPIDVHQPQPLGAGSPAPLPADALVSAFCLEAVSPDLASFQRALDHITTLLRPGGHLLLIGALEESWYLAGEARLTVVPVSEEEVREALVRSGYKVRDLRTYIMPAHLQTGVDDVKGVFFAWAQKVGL
# Sequence of Nuclear receptor subfamily 1 group I member 3 (Homo sapiens) (Q14994 whole entry, looked up): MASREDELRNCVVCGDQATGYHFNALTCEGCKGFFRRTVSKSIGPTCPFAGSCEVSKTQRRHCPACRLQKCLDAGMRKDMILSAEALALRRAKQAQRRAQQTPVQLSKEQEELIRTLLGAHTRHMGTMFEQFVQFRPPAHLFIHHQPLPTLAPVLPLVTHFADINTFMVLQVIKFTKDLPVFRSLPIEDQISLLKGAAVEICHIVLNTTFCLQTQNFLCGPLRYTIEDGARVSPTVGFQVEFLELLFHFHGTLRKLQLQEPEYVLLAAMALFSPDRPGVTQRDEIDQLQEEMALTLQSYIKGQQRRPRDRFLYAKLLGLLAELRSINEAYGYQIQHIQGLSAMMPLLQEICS
# Sequence of Nicotinamide N-methyltransferase (Homo sapiens) (P40261 whole entry, looked up): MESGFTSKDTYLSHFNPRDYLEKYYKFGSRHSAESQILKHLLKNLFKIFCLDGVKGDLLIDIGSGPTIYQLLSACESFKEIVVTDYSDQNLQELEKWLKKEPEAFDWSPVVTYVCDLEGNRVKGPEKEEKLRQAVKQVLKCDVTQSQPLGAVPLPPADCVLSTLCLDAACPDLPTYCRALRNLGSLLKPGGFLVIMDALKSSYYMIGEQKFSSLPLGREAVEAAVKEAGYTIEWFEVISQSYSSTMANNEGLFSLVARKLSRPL
compound,measurement,setting,value
Cc1cc(O)c2c(c1)C(=O)c1cc(O)cc(O)c1C2=O,Potency,[1],inactive
same,Potency,[2],30.8 µM (active)
same,Potency,[3],inactive
same,Potency,[4],inactive
same,outcome,[5],inactive
same,outcome,[6],inactive
same,outcome,[7],inactive
same,outcome,[8],inactive
COc1cc(Nc2c(C#N)cnc3cc(OCCCN4CCN(C)CC4)c(OC)cc23)c(Cl)cc1Cl,Potency,[2],15.8 µM (active)
same,Potency,[3],596 nM (active) and 1.63 µM (active) and 1.32 µM (active)
same,Potency,[4],531 nM (active) and 1.63 µM (active) and 1.48 µM (active)
same,activity,[9],-94.4%
same,Potency,[10],12.1 µM (active)
same,activity,[11],-86.9%
same,activity,[12],-96.9%
Oc1ccc(-c2nc(-c3ccc(F)cc3)c(-c3ccncc3)[nH]2)cc1,Potency,[1],inactive
same,Potency,[2],39.8 µM (active)
same,Potency,[3],5.25 µM (active)
same,Potency,[4],14.8 µM (active)
CCOC(=O)C1=C(O)C(=O)N(Cc2ccccc2)C1,Potency,[1],inactive
same,Potency,[3],inactive
same,Potency,[4],inactive
CC1Cc2ccccc2N1NC(=O)c1ccc(Cl)c(S(N)(=O)=O)c1 (configuration not stated),Potency,[3],inactive
same,Potency,[4],inactive
COC1=C(OC)C(=O)C(CCCCCCCCCCO)=C(C)C1=O,Potency,[3],11.9 µM (active) and 18.6 µM (active)
same,Potency,[4],9.44 µM (active) and 18.6 µM (active)
COCCCN1CCC(NC(=O)c2cc(Cl)c(N)c3c2OCC3)CC1,Potency,[3],inactive
same,Potency,[4],inactive
O=C(O)c1cc(=O)c2c(OCC(O)COc3cccc4oc(C(=O)O)cc(=O)c34)cccc2o1,Potency,[3],inactive
same,Potency,[4],inactive
S=c1nc[nH]c2nc[nH]c12,Potency,[2],inactive
same,Potency,[3],944 nM (active) and 2.63 µM (active)
same,Potency,[4],668 nM (active) and 1.66 µM (active)
same,Potency,[13],inactive
CCc1nc(N)nc(N)c1-c1ccc(Cl)cc1,Potency,[3],2.37 µM (active) and 2.95 µM (active)
same,Potency,[4],3.35 µM (active) and 4.17 µM (active)
O=C(NC(Cc1cc(=O)[nH]c2ccccc12)C(=O)O)c1ccc(Cl)cc1 (configuration not stated),Potency,[3],inactive
same,Potency,[4],inactive
CC(C)(S)[C@@H](N)C(=O)O,outcome,[3],inactive [at 4.96 µM]
same,outcome,[4],inactive [at 4.96 µM]
Nc1nc(N)c(N=O)c(OCC2CCCCC2)n1,Potency,[3],7.31 µM (active) and 4.68 µM (active)
same,Potency,[4],6.51 µM (active)
CCCS(=O)c1ccc2nc(NC(=O)OC)[nH]c2c1 (configuration not stated),Potency,[3],4.22 µM (active) and 8.17 µM (active)
same,Potency,[4],2.66 µM (active) and 18.6 µM (active) and 4.09 µM (active)
Cc1nccn1CC1CCc2c(c3ccccc3n2C)C1=O (configuration not stated),Potency,[3],inactive
same,Potency,[4],inactive
CCCOc1ccc2nc(NC(=O)OC)[nH]c2c1,Potency,[3],411 nM (active) and 417 nM (active)
same,Potency,[4],366 nM (active) and 263 nM (active)
COc1cc2c(N3CCN(C(=O)Nc4ccc(OC(C)C)cc4)CC3)ncnc2cc1OCCCN1CCCCC1,Potency,[3],18.8 µM (active) and 25.8 µM (active) and 16.6 µM (active)
same,Potency,[4],13.3 µM (active) and 23 µM (active) and 16.6 µM (active)
Nc1ccc(S(N)(=O)=O)cc1,Potency,[3],inactive
same,Potency,[4],inactive
CC1=C(C(=O)O)N2C(=O)[C@@H](NC(=O)[C@H](N)C3=CCC=CC3)[C@H]2SC1,Potency,[3],inactive
COc1ccc(C2(C#N)CCC(C(=O)O)CC2)cc1OC1CCCC1 (configuration not stated),Potency,[3],inactive
same,Potency,[4],inactive
CN1C(C(=O)Nc2ccccn2)=C(O)c2sccc2S1(=O)=O,Potency,[3],inactive
same,Potency,[4],inactive
CC(S)C(=O)NCC(=O)O (configuration not stated),Potency,[3],inactive
same,Potency,[4],inactive
Cc1cc(=O)c2c(O)c3c(O)cc(=O)c4c3c3c(cc(O)c1c23)C(C)(C)C=4O,Potency,[3],inactive
NS(=O)(=O)c1cc(C(=O)O)c(NCc2ccco2)cc1Cl,Potency,[3],inactive
same,Potency,[4],inactive
O=C(NCCO[N+](=O)[O-])c1cccnc1,Potency,[3],inactive
same,Potency,[4],inactive
COCCCOc1ccnc(CS(=O)c2nc3ccccc3[nH]2)c1C (configuration not stated),Potency,[3],inactive
same,Potency,[4],inactive
CCCCCCCCCCCCCCCCCCCCCCO,Potency,[3],inactive
same,Potency,[4],inactive
CS(=O)(=O)OCCCCOS(C)(=O)=O,Potency,[3],inactive
same,Potency,[4],inactive
Cc1ncc([N+](=O)[O-])n1CC(C)O (configuration not stated),Potency,[3],inactive
same,Potency,[4],inactive
Cc1cccc(CN2CCN(C(c3ccccc3)c3ccc(Cl)cc3)CC2)c1 (configuration not stated),Potency,[3],inactive
O=c1c(O)c(-c2cc(O)c(O)c(O)c2)oc2cc(O)cc(O)c12,Potency,[3],18.6 µM (active)
CCCc1cc(=O)[nH]c(=S)[nH]1,Potency,[3],inactive
same,Potency,[4],inactive
Cc1ccc(S(=O)(=O)NC(=O)NN2CC3CCCC3C2)cc1 (configuration not stated),Potency,[3],inactive
same,Potency,[4],inactive
CCCCN(CCCC)CCC(O)c1cc2c(Cl)cc(Cl)cc2c2cc(C(F)(F)F)ccc12 (configuration not stated),Potency,[3],13.3 µM (active)
same,Potency,[4],16.6 µM (active)
O=C1CCc2ccc(OCCCCN3CCN(c4cccc(Cl)c4Cl)CC3)cc2N1,Potency,[3],inactive
COc1cc2nc(N3CCN(C(=O)C4CCCO4)CC3)nc(N)c2cc1OC (configuration not stated),Potency,[3],11.9 µM (active)
CCCCc1ccc2nc(NC(=O)OC)[nH]c2c1,Potency,[3],53.1 nM (active) and 166 nM (active)
same,Potency,[4],47.3 nM (active) and 118 nM (active)
CCC1=C(C)CN(C(=O)NCCc2ccc(S(=O)(=O)NC(=O)NC3CCC(C)CC3)cc2)C1=O (configuration not stated),Potency,[3],inactive
Nc1ccn([C@@H]2O[C@H](CO)[C@@H](O)C2O)c(=O)n1 (some centres not stated),Potency,[3],0.0166 µM (active)
same,Potency,[4],0.0166 µM (active)
CCC(C)(Oc1ccc(C2(c3ccc(OC(C)(CC)C(=O)O)cc3)CCCCC2)cc1)C(=O)O (configuration not stated),Potency,[3],inactive
same,Potency,[4],inactive
Nc1cccc2c1CN(C1CCC(=O)NC1=O)C2=O (configuration not stated),Potency,[3],inactive
same,Potency,[4],inactive
CCCCC(CC)COC(=O)C(C#N)=C(c1ccccc1)c1ccccc1 (configuration not stated),Potency,[3],21.1 µM (active) and inactive
same,Potency,[4],inactive
C[Se]CCC(N)C(=O)O (configuration not stated),Potency,[3],inactive
same,Potency,[4],inactive
Nc1ncn([C@H]2C[C@H](O)[C@@H](CO)O2)c(=O)n1,Potency,[3],266 nM (active) and 742 nM (active)
same,Potency,[4],133 nM (active) and 1.18 µM (active)
